Data on 25 compounds can be found in PubChem BioAssay AID651828 (ICCB-Longwood Screening Facility, Harvard Medical School, 2012).

Out of some 20,000 compounds screened, about 25 (0.1%) were called active. The full list was thinned out, with actives kept by preference. A number with no mark means an inactive call. Rule as the data show it: active = % bound below about 75%; inactive = the rest.

For this assay, the target named is Nucleoprotein (Rift valley fever virus (strain ZH-548 M12)) (UniProt P21700). Kind of assay: inhibitors of RVFV nucleoprotein–RNA binding, primary screen, biochemical, fluorescence polarization (AID 651828). As to conditions: RVFV N-RNA binding, hits give low values, concentration not given here. For orientation: Polarisation of emitted light reports the rotation of a fluorescent probe.
Chain of Nucleoprotein (Rift valley fever virus (strain ZH-548 M12)) (P21700 whole entry, looked up): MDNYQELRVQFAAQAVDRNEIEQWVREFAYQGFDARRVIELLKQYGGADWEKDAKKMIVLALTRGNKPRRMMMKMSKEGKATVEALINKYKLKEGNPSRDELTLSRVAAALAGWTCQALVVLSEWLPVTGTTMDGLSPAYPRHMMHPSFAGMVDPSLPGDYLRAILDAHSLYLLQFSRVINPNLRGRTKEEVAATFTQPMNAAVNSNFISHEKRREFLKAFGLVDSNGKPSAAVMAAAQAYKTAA
With `O=C(Nc1c[nH]c2ccccc12)NC1CCCC1`, the % bound was 94.2%.

Regarding `O=C(O)CN1C(=O)/C(=C2/OC(=O)c3ccccc32)SC1=S`, the % bound was 95.4%.

For the compound `O=C(O)c1cc(N=Cc2ccccc2)ccc1O`, the % bound was 108%.

For `CNS(=O)(=O)c1ccc(NC(=O)C2CC3C=CC2C3)cc1` (stereo not given), the % bound is 99.1%.

On to `O=C(CN1CCSCC1)N/N=C/c1ccc(Br)cc1`, for which the % bound was 101%.

As to `COc1ccccc1C(c1c(C)[nH][nH]c1=O)C(C#N)C#N` (stereo not given), the % bound is 95.8%.

As for `Cc1cc(Oc2cc(C#N)c(C#N)cc2N2CCOCC2)cc(C)c1Cl`, the % bound is 95.2%.

For `CSc1n[nH]c(N)c1-c1ccccn1`, the % bound is 93.7%.

For `O=C(Nc1ccc(C(=O)N2CCCc3ccccc32)cc1)c1ccco1`, the % bound was 95.2%.

As to `CCN(CC)CCN1C(=O)C(O)=C(C(=O)/C=C/c2ccco2)C1c1ccc(OC)cc1` (stereo not given), the % bound is 97.9%.

Regarding `CC(C)CC(=O)Nc1ccncc1`, the % bound is 86%.

Regarding `CCOC(=O)c1ccc(CC(=O)c2cc(CC)c(O)cc2O)o1`, the % bound was 105%.

Take `CCC(=O)NC1(C(F)(F)F)C(=O)NC(C)=C1C(=O)OC` (stereo not given): the % bound is 97%.

Turning to `N#CCCSc1nccn1Cc1ccccc1`, the % bound is 106%.

Regarding `O=C(Nc1ccccn1)c1cc2c(s1)CCCC2`, the % bound is 94.3%.

As for `Nn1c(Cc2ccccc2)nnc1SCC(=O)Nc1ccccc1F`, the % bound is 91.9%.

Consider `Cc1ccc2oc(C(=O)N(C)c3ccccc3)c(C)c2c1`, for which the % bound was 97.6%.

For the compound `COC(=O)COc1cccc(NC(=O)Cc2cccs2)c1`, the % bound is 98.5%.

`COc1cc(C2c3c(oc4ccccc4c3=O)C(=O)N2CCCOC(C)C)cc(Br)c1O` (stereo not given): the % bound is 97.6%.

Turning to `CCSc1nc2ccccc2c(=O)n1C`, the % bound is 96.2%.

Regarding `COc1cc(CN2CCN3CCCC3C2C2CCCCC2)cc(OC)c1` (stereo not given), the % bound is 107%.

As to `CCc1c(O)nc(SCc2ccccc2)n(C2CCCCC2)c1=O`, the % bound is 92.2%.

Turning to `O=c1[nH][nH]c(=O)n1/N=C/C=C\c1ccccc1`, the % bound is 101%.

In the case of `O=C(NCCc1ccccc1)Nc1ccccc1`, the % bound was 108%.

As to `CC(=O)Oc1ccc(S(=NS(=O)(=O)c2ccccc2)c2ccc(OC(C)=O)cc2)cc1`, the % bound was 94.2%.
